# High-throughput results from PubChem.
# This is a sample that favours compounds with a hit; in the whole collection about 7.2% have one here.
# VLA-4 inh = inhibition in a human VLA-4 binding assay | P13612 | VLA-4 expressing cells, ligand binding flow cytometry | inhibition, % (about 7 µM as worked out from the volumes in the protocol) | actives 0.2% (n = 330,000) | AID 2557; in the data active means inhibition above about 50%
# Target sequence (P13612 whole entry, looked up): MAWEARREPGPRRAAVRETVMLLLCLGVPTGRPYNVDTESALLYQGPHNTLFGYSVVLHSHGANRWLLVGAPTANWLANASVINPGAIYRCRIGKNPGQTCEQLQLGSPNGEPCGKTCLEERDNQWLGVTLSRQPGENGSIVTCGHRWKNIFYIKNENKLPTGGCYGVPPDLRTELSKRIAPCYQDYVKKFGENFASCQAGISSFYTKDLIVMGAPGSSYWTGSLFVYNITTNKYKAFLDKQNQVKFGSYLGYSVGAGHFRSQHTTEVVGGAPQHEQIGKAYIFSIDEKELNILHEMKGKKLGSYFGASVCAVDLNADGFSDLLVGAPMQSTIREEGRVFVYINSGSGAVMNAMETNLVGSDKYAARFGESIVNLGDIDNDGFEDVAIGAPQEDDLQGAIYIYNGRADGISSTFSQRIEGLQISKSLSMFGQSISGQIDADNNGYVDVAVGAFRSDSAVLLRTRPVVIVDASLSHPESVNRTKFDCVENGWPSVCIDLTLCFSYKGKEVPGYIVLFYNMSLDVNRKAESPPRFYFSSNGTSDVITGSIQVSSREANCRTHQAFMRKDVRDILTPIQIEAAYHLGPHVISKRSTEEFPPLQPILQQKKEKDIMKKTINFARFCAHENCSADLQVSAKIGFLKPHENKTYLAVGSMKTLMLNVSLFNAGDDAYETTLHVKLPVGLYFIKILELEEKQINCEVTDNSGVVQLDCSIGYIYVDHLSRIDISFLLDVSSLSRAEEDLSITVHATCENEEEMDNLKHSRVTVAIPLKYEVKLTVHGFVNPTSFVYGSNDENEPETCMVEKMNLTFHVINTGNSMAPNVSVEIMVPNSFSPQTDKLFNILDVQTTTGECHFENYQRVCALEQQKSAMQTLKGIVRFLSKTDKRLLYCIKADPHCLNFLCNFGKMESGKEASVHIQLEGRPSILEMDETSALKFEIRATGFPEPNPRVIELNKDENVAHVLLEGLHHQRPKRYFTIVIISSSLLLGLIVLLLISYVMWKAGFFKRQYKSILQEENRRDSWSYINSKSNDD
# Efflux pump mplx = blocks antifungal efflux pumps in multiplex yeast assay. inhibition, % at 10 µM. AID 485275. actives 0.44% (n = 330,000). S. cerevisiae Candida pump triplex, Nile Red efflux;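 active means plate passing quality check with inhibition over a set limit, or well fluorescence over plate mean plus 4 SD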;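 further: Nile Red retained in pooled yeast measured as flow cytometry median fluorescence; higher means more Nile Red kept so more efflux inhibition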
# ALR H2O2 inh = human ALR oxidase inhibition via reduced H2O2; purified ALR, DTT oxidation, H2O2 HRP-luminol luminescence; inhibition, % (test concentration not listed); actives 3.8% (n = 290,000);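 active means mean replicate inhibition above about 79%, with every replicate also reaching it, limit read from the data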
# Mot1-301 SUMO = inhibitors of SUMOylation pathway: yeast Mot1-301 growth rescue | AID 2716 | growth rescue, % at 18.8 µM | actives 1% (n = 320,000) | S. cerevisiae Mot1-301 growth rescue, ATP luminescence, 38.5C; percent above DMSO median, 100 means doubled;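 active means every valid replicate shows activation above 250% relative to neutral control wells; inactive means the rest, any valid replicate at or below 250%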
# A1 inh = inhibitors of the anti-apoptotic protein A1, read as caspase activation. MEF A1-2A-BIM cells, Caspase-Glo 3/7 luminescence, 3 h; percent of clofoctol response, vehicle zero. caspase activation, % (concentration not given with the values). actives 0.066% (n = 330,000);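 active means over half of replicate activation scores above 10%, or exactly half above 10 with the replicate mean above 10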
# AHR act = activators of human aryl hydrocarbon receptor; AHR-responsive luciferase reporter cells, luminescence; actives 2.5% (n = 320,000); P35869; activation, % at 5 µM; AID 2796; in the data active means activation above about 47%
# A number is an active result; 0 = inactive; - = not tested or not shown.
SMILES,VLA-4 inh,Efflux pump mplx,ALR H2O2 inh,Mot1-301 SUMO,A1 inh,AHR act
CCC(C)c1nc2ccsc2c(N2CCOC2=O)c1-c1ccccc1 (stereo not given),0,0,0,0,0,0
CCC1CCc2sc(C(=O)NCC(c3ccccc3OC)N3CCCC3)cc2C1 (stereo not given),0,0,0,0,0,0
Cn1c(C(O)c2ccc(Br)cc2)nc(Cl)c1Cl (stereo not given),0,0,-,0,0,61
O=C(OCc1nnc(-c2ccccc2)o1)c1ccc(S(=O)(=O)NCc2ccco2)cc1,0,0,0,0,0,0
O=C(CN(CCc1ccccc1)S(=O)(=O)c1ccc(Br)cc1)N/N=C/c1ccccc1C(=O)O,0,0,0,0,0,0
COc1ccc(N2CCN(c3ccc(C(=O)O)cc3[N+](=O)[O-])CC2)cc1,0,0,79,0,0,0
O=C(/C=C/c1ccco1)NC(=S)Nc1cccc(C(=O)O)c1,0,0,96,0,0,0
CC(NC(=O)COC(=O)c1ccc(N2CCCC2=O)cc1)c1ccc(F)cc1 (stereo not given),0,0,-,0,0,0
O=C(COc1ncnc2ccccc12)NCc1ccco1,0,0,0,0,0,0
CC(C)Cn1c(-c2ccc(Cl)cc2)cnc1SCC(=O)N1CCOCC1,0,0,0,306,0,0
CC(C)(C)NC(=O)C(Cc1ccccc1)NS(=O)(=O)c1ccc2c(c1)CCC(=O)N2 (stereo not given),0,0,98,0,0,0
Cc1cccnc1Nc1nc(-c2ccc(O)c(O)c2)cs1,0,0,99,0,0,0
O=C(c1ccc(Cl)cc1)c1cc([N+](=O)[O-])ccc1N1CCOCC1,0,0,-,0,0,0
CCCOc1cc(C)c(S(=O)(=O)n2ccc(C)n2)cc1C,0,0,0,0,0,0
CCc1nnc(NC(=O)CSc2ccc(Cl)cc2)s1,0,0,0,0,0,0
COc1ccc(CCNC(=O)CSc2nnc(-c3ccccc3)c3ccccc23)cc1OC,0,0,96,0,0,0
Cn1c(N)cc(=O)n(Cc2ccccc2)c1=O,-,-,99.0,0,0,0
CCOC(=O)C1CCN(C(c2ccccn2)c2c(C)[nH]c3ccccc23)CC1 (stereo not given),0,0,0,0,0,0
COc1ccc(OC)c(/C=N/NC(=O)CCc2n[nH]c(=O)[nH]c2=O)c1,0,0,0,0,0,60
Cc1cc2nc(-c3ccc(SCC(=O)N4CCN(C(=O)c5ccco5)CC4)nc3)[nH]c2cc1C,-,0,99,0,0,0
CC(=O)C1=C(N2CCCCC2)CCC1=O,0,0,0,0,0,0
O=C(O)c1ccc(COc2ccccc2/C=C2\NC(=O)N(Cc3ccccc3F)C2=O)cc1,0,0,0,0,0,0
CCOC(=O)c1[nH]cc(-c2ccccc2)c1N1CCOCC1,0,0,0,0,0,48.6
CCOc1ccc(S(=O)(=O)Nc2ccc(O)c(Sc3ncn[nH]3)c2)cc1,0,0,99,0,0,0
N#Cc1ccc(COC(=O)CSc2nnc(N)s2)cc1,0,0,97.1,0,0,0
SMILES,VLA-4 inh,Efflux pump mplx,ALR H2O2 inh,Mot1-301 SUMO,A1 inh,AHR act
Cc1ccc(Cl)cc1NC(=O)Cn1nc(-c2cccs2)ccc1=O,0,0,0,0,0,0
CC(=O)Nc1ccc(NC(=O)CCn2c(=O)oc3ccccc32)cc1,0,0,0,0,0,0
Cc1cc(C(=O)NCCc2ccc(Cl)cc2)no1,0,0,0,0,0,0
NC(=Nc1ccc(N)cc1)C(N)=Nc1ccc(N)cc1,0,0,99,0,0,0
CCN1CCCC1CNC(=O)c1cc2c(-c3ccc(Cl)cc3)nn(C)c2s1 (stereo not given),0,0,0,0,0,59
CN(Cc1n[nH]c(=S)n1C)S(=O)(=O)c1ccccc1,0,0,85,0,0,0
O=C(NNc1nc(=O)c2cccnc2s1)c1ccccc1O,0,0,0,0,0,49
Cc1ccc2c(c1)c1nnc(SCC(=O)Nc3ccc(N(C)C)cc3)nc1n2CC(=O)O,0,0,99.9,0,0,0
O=C1CCCCCCC1Sc1ccccc1[N+](=O)[O-] (stereo not given),0,0,-,0,0,0
Cc1cc(N(CCO)CCO)ccc1N=Nc1cc(F)ccc1F,0,0,99,0,0,0
COc1ccc(C(C2C(=O)CC(C)(C)CC2=O)C2C(=O)CC(C)(C)CC2=O)cc1COCC(F)(F)F,0,0,99,0,0,0
COc1cc2nc(N(C)C)nc(N)c2cc1OC,0,0,-,0,0,65
CC(=O)Nc1ccc(SCCN2CC[C@@H](C(C)(C)C)CCC2=O)cc1,0,0,99.0,0,0,0
Cc1cccc2[nH]c3c(N4CCC5(CC4)OCCO5)ncnc3c12,0,0,0,0,0,0
CCN1/C(=C\C=C(C(C)=O)C(C)=O)Sc2ccccc21,0,0,98.6,0,0,0
CCCc1cc2c(=O)c(-c3ccccn3)c(C)oc2cc1O,0,0,0,0,0,65
COP(=O)(OC)C(Nc1ccc([N+](=O)[O-])cc1)c1ccccc1 (stereo not given),0,0,0,0,0,0
Cc1cc(C)c2nc(N3CCCC(C(=O)NC4CCCC4)C3)sc2c1 (stereo not given),0,0,0,0,0,0
COc1ccc(Nc2nc(N)nc(CSc3n[nH]c(-c4ccccc4)n3)n2)cc1,0,0,0,0,0,49
COc1ccc2c(c1)c1nnc(SC)nc1n2C,0,0,0,0,0,0
C=CCOc1ccc(/C=N/NC(=O)C(=O)N2CCCCCC2)cc1OC,0,0,-,0,0,0
COc1ccccc1/C=N/N(C(C)=O)c1nc(-c2ccc(F)cc2)cs1,0,0,0,0,0,55.9
Cc1cc(-n2c(C)cc(C(=O)CSc3ncnc4ccccc34)c2C)no1,0,0,98,0,0,0
CC1CCCC(C)N1/N=C/c1ccc(O)c(O)c1 (stereo not given),0,0,99,0,0,0
Cn1cc(S(=O)(=O)NC2CCCC2)c(=O)n(C)c1=O,0,0,0,0,0,0
COc1ccc(-n2c(=O)[nH]c3c(C(N)=O)nc(C4CCCCC4)nc32)cc1,0,0,0,0,0,0
N=C(N)c1ccc(N)cc1,0,0,0,0,0,0
COc1ccc(OC)c(S(=O)(=O)N(C)CC(=O)Nc2ccccc2OC)c1,0,0,0,0,0,0
COc1ccc(C(=O)NNC2=CC(=O)CC(C)(C)C2)cc1,0,0,0,0,0,0
Nc1c(C(=O)N2CCOCC2)sc2nc3c(cc12)CCCC3,0,0,-,0,0,49
